Source: PubChem BioAssay AID1259417 (TB Discovery Research, Infectious Disease Research Institute, 2018)
Among all 1,100 compounds or so, about 760 (69%) were called active. The rule behind the calls is not given here. So high a share suggests a set chosen from earlier hits. This is one part of the list.

Experiment: M. tuberculosis growth inhibition, HTS (AID 1259417);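 note: bacteria grown with compound for 5 days at 37 °C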
Conditions: stronger effect = higher value, concentration not given here
[1] = M. tuberculosis DsRed fluorescence growth inhibition
[2] = M. tuberculosis growth inhibition

Row | Compound | inhibition [1] | inhibition [2]
1 | CCCCC(=O)Nc1nnc(-c2ccc3c(c2)CCCC3)o1 | 25.2% (active) | 57.9%
2 | O=C(CC12CC3CC(CC(C3)C1)C2)Nc1ccc(I)cc1F | 57.6% (active) | 24.5%
3 | CCOC(=O)CSc1n[nH]c(-c2ccc(Cl)cc2)n1 | 17.9% (active) | 58%
4 | Cc1ccc(-c2[nH]c3ccccc3c2SCCNC(=O)c2cc3ccccc3oc2=O)cc1 | -0.558% (inactive) | -17.6%
5 | O=C1c2cccc3cccc(c23)C(=O)N1CCN1CCN(CC(O)COCc2ccc(Cl)cc2)CC1 (configuration not stated) | -12% (inactive) | -24.9%
6 | CCOC(=O)COc1ccc(C(=O)NC2CCCCC2)cc1 | 1.79% (inactive) | -15.3%
7 | COc1cc(NC(=O)CC23CC4CC(CC(C4)C2)C3)ccc1NC(=O)c1ccco1 | -10.9% (inactive) | -3.8%
8 | COC(=O)c1ccc(N2C(=O)CC(N(CCc3ccccc3)C(=S)Nc3ccccc3)C2=O)cc1 (configuration not stated) | 2.64% (inactive) | -9.4%
9 | CCOC(=O)c1c(NC(=O)c2cccc(OC(C)=O)c2)sc(CC)c1-c1ccccc1 | 2.11% (inactive) | -5.86%
10 | COc1cccc(N2CCN(Cc3nc(N)nc(Nc4ccc(C)c(C)c4)n3)CC2)c1 | 29.6% (active) | 48.8%
11 | Cc1ccc(C)c(OCC(=O)Nc2ccc(C(=O)OC(C)C)cc2)c1C | 8.22% (inactive) | -22.5%
12 | CCCCc1ccc(NC(=O)c2cc3cc(Br)cc(OC)c3oc2=O)cc1 | 4.42% (active) | 82.8%
13 | CCn1cc(C(=O)O)c(=O)c2cc(F)c(N3CCN(C(=S)Nc4cc(C(F)(F)F)ccc4Cl)CC3)cc21 | 47.9% (active) | 61.9%
14 | Cc1cccc(N2CCN(c3ncnc4sc5c(c34)CCCC5)CC2)n1 | 7.93% (inactive) | -17.2%
15 | O=C(Nc1nnc(-c2ccc(Cl)cc2)o1)c1ccc([N+](=O)[O-])o1 | 98.3% (active) | 98.8%
16 | Cc1ccc(C)c(-c2nnc(NC(=O)C(C)(C)C)o2)c1 | 84.1% (active) | 83.8%
17 | Cc1ccc(C)c(-c2nnc(NC(=O)c3ccc([N+](=O)[O-])s3)o2)c1 | 98.9% (active) | 97.4%
18 | O=C(Oc1cccc2cccnc12)c1ccc(Cl)c(S(=O)(=O)N2CCOCC2)c1 | 100% (active) | 101%
19 | COC(=O)COc1ccc(NC(=O)c2ccc(-c3ccccc3)cc2)cc1 | 99.4% (active) | 100%

Row | Compound | inhibition [1] | inhibition [2]
20 | O=C(NCCc1c[nH]c2ccccc12)c1cc2ccccc2oc1=O | 99.2% (active) | 96%
21 | O=S1(=O)C=CC2ON=C(c3ccc(C(F)(F)F)cc3)C21 (configuration not stated) | 99.5% (active) | 96.8%
22 | CCOC(=O)C1CCCN(c2ccc([N+](=O)[O-])c3nonc23)C1 (configuration not stated) | 29.3% (active) | 67.6%
23 | N#Cc1ccccc1NC(=O)CSc1nc2cc3ccccc3cc2[nH]1 | 2.65% (inactive) | 10.4%
24 | Cc1ccc(NC(=O)C(C)NS(=O)(=O)c2ccc(Cl)cc2)cc1Cl (configuration not stated) | 2.64% (inactive) | -8.36%
25 | CCOC(=O)CCc1c(C)c(C#N)c2[nH]c3ccccc3n2c1=O | 98.3% (active) | 96.2%
26 | CCOC(=O)c1c(NC(=O)c2c(F)c(F)c(F)c(F)c2F)sc(C(=O)OC)c1C | 99.4% (active) | 97.6%
27 | COc1ccc(-c2nnc(NC(=O)c3ccc(Cl)s3)o2)cc1 | 75.4% (active) | 80.6%
28 | COc1ccc(-c2nnc(SCC(=O)Nc3ccc([N+](=O)[O-])cc3)o2)cc1 | 23.1% (active) | 88.8%
29 | Cc1cc(OCCCCn2ccnc2)ccc1C(C)C | 99.8% (active) | 98.9%
30 | COc1ccccc1NC(=O)CSc1nc(-c2ccccc2)cc(C(F)(F)F)c1C#N | 0.888% (inactive) | 24.8%
31 | Cc1cc2c(cc1C)N(Cc1ccc(C(C)(C)C)cc1)C1=NCCCN12 | 95% (active) | 99.7%
32 | COc1cc(C(=O)Nc2sc3c(c2C(N)=O)CCCC3)c(Br)c(OC)c1OC | 27.3% (inactive) | 4.82%
33 | CS(=O)(=O)Cc1nc2ccccc2oc1=O | 99.8% (active) | 99.5%
34 | COc1ccc(Cn2c(=O)c3c(n4cnnc24)-c2ccccc2CC32CCCCC2)cc1 | 21.7% (inactive) | 2.83%
35 | CCn1nnc(NC(=O)c2sc3ccccc3c2Cl)n1 | 41.4% (active) | 47.8%
36 | O=C(Nc1nnc(-c2ccc(Br)cc2)o1)c1ccccc1F | 80.9% (active) | 94.2%
37 | CC(=O)N1CCN(c2ccc(NC(=S)NC(=O)c3cc4ccccc4o3)cc2)CC1 | 3.83% (inactive) | -6.94%
38 | COc1ccccc1N1C(=O)c2cccc3cc([N+](=O)[O-])cc(c23)C1=O | 89.8% (active) | 95.8%

Row | Compound | inhibition [1] | inhibition [2]
39 | COc1cc(NC(=O)C(Cl)Cl)c(OC)cc1Cl | 7.63% (inactive) | 4.68%
40 | O=C(Nc1nnc(-c2ccc3c(c2)CCCC3)o1)c1ccco1 | 9.46% (inactive) | 22.5%
41 | O=C(c1ccco1)N(CCCn1ccnc1)c1nc2ccc(Cl)cc2s1 | 97.8% (active) | 99.1%
42 | COc1ccc(-c2cc(C(=O)NN=CC=Cc3ccccc3OC)[nH]n2)cc1 | 9.99% (active) | 65%
43 | CN1CCN(c2cc(-c3ccccc3)nc3c(C(F)(F)F)cccc23)CC1 | 93% (active) | 71%
44 | O=[N+]([O-])c1ccc(-c2[nH]c(-c3cccs3)nc2-c2ccccc2)cc1 | -27% (inactive) | 4.73%
45 | CC12CCC(C(=O)Oc3cccc4cccnc34)(CC1=O)C2(C)C (configuration not stated) | 101% (active) | 100%
46 | COc1ccccc1-c1nnc(NC(=O)c2sc3ccccc3c2Cl)o1 | -1.61% (inactive) | -16%
47 | COc1ccc(OCC(=O)Nc2cccc(Cl)c2)cc1 | 6.16% (inactive) | -19%
48 | CCCOc1ccccc1NC(=O)Nc1ccc(Cl)c(Cl)c1 | 0.884% (inactive) | -14.7%
49 | O=C(C1CCN(c2nnc(-n3cccc3)s2)CC1)N1CCc2ccccc2C1 | 70.1% (active) | 84.1%
50 | Cc1coc2c1C(=O)C(=O)c1c-2ccc2c1CCCC2(C)C | 96.6% (active) | 98.4%
51 | Cc1cc(OCc2nnc(SCC(=O)OC3CCCCC3)o2)ccc1Cl | 94% (active) | 94.6%
52 | CC(=O)Nc1nc2ccccc2n1CCOc1ccccc1 | 93% (active) | 92.9%
53 | COc1ccc(NC(=O)CC23CC4CC(CC(C4)C2)C3)cc1[N+](=O)[O-] | 71% (active) | 49.1%
54 | Cc1ccccc1C(=O)Nc1nnc(-c2ccc(Cl)cc2)o1 | 83.5% (active) | 90.7%
55 | COC(=O)c1c(NC(=O)c2c(F)cccc2F)sc2c1CCC(C(C)(C)C)C2 (configuration not stated) | 0.929% (inactive) | -6.55%
56 | CCOC(=O)COc1ccc(OCc2ccccc2)cc1 | 1.21% (inactive) | -7.23%
